Results: PubChem BioAssay (NCI)
Where “and” joins values, the source holds several entries; their conditions need not be identical. Identical values can stand only once. This is part of a sample that, as a whole, favours compounds with a hit. Of some 83,000 tested, about 20% had one in any assay.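 In brief: 96-well plates, 48 h treatment, single concentration, percent growth endpoint.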 Calls of active or inactive are those of the source. Rule for the calls: active = growth percent below 10; inactive = the rest.

How the values were obtained:
Assay in all cases: NCI-60 one-dose screen, 48 h (100 = growth as untreated, 0 = no growth, -100 = all killed)
Conditions in all cases: 10 µM unless noted
SK-MEL-2 melanoma = system: SK-MEL-2 melanoma
EKVX NSCLC = system: EKVX NSCLC
SN12C renal = system: SN12C renal
UO-31 renal = system: UO-31 renal
TK-10 renal = system: TK-10 renal
ACHN renal = system: ACHN renal
CAKI-1 renal = system: CAKI-1 renal
A498 renal = system: A498 renal
CCRF-CEM leukemia = system: CCRF-CEM leukemia
MOLT-4 leukemia = system: MOLT-4 leukemia
SR leukemia = system: SR leukemia
RPMI-8226 leukemia = system: RPMI-8226 leukemia
OVCAR-5 ovarian = system: OVCAR-5 ovarian
SK-OV-3 ovarian = system: SK-OV-3 ovarian
IGROV1 ovarian = system: IGROV1 ovarian
OVCAR-3 ovarian = system: OVCAR-3 ovarian
HS 578T breast = system: HS 578T breast
NCI/ADR-RES ovarian = system: NCI/ADR-RES ovarian
OVCAR-4 ovarian = system: OVCAR-4 ovarian
OVCAR-8 ovarian = system: OVCAR-8 ovarian

SMILES | growth (SK-MEL-2 melanoma) | growth (EKVX NSCLC) | growth (SN12C renal) | growth (UO-31 renal) | growth (TK-10 renal) | growth (ACHN renal) | growth (CAKI-1 renal) | growth (A498 renal) | growth (CCRF-CEM leukemia) | growth (MOLT-4 leukemia) | growth (SR leukemia) | growth (RPMI-8226 leukemia) | growth (OVCAR-5 ovarian) | growth (SK-OV-3 ovarian) | growth (IGROV1 ovarian) | growth (OVCAR-3 ovarian) | growth (HS 578T breast) | growth (NCI/ADR-RES ovarian) | growth (OVCAR-4 ovarian) | growth (OVCAR-8 ovarian)
O=C=NC(c1ccccc1)(c1ccccc1)c1ccccc1 | 118% (inactive) | 111% (inactive) | 102% (inactive) | 71.9% (inactive) | 110% (inactive) | 99.2% (inactive) | 91.7% (inactive) | 116% (inactive) | 102% (inactive) | 92.2% (inactive) | 96.2% (inactive) | 119% (inactive) | 99.1% (inactive) | 89.1% (inactive) | 105% (inactive) | 116% (inactive) | 111% (inactive) | 109% (inactive) |  | 
CCN(CC)CCCC(C)N(Cc1ccccc1)CC(O)c1ccc(Cl)cc1 (stereo unspecified) | 105% (inactive) and 103% (inactive) | 106% (inactive) and 96.2% (inactive) | 100% (inactive) and 104% (inactive) | 94.7% (inactive) and 90.9% (inactive) | 91.8% (inactive) and 90.4% (inactive) | 117% (inactive) and 103% (inactive) | 109% (inactive) | 91% (inactive) and 116% (inactive) | 103% (inactive) and 120% (inactive) | 107% (inactive) and 103% (inactive) | 119% (inactive) and 98.1% (inactive) | 99.9% (inactive) and 96.7% (inactive) | 91.2% (inactive) | 94.4% (inactive) and 102% (inactive) | 113% (inactive) and 101% (inactive) | 109% (inactive) and 100% (inactive) | 93.8% (inactive) and 111% (inactive) | 108% (inactive) and 98.3% (inactive) |  | 
CC(C)N=c1cc2n(-c3ccc(Cl)cc3)c3ccccc3nc-2cc1Nc1ccc(Cl)cc1 | -32.7% (active) and 0.294% (active) and -36.1% (active) | 39.6% (inactive) and 23% (inactive) and 12.3% (inactive) | 16.9% (inactive) and 25.6% (inactive) and 1.46% (active) | 27.9% (inactive) and -17% (active) and -5.99% (active) | 26.2% (inactive) and 58.6% (inactive) and 5.66% (active) | 27.2% (inactive) and 30.9% (inactive) and 17.8% (inactive) | 40.5% (inactive) and 22.6% (inactive) and 5.83% (active) | 74.8% (inactive) and 18.4% (inactive) | 15% (inactive) and 28.5% (inactive) and 1.85% (active) | 6.96% (active) and 15.3% (inactive) and -11.7% (active) | -35.4% (active) and 9.31% (active) | 2.57% (active) and -21.9% (active) and -42.6% (active) | 38.3% (inactive) and 49.6% (inactive) and 11.3% (inactive) | 37.6% (inactive) and 52.9% (inactive) and 42.6% (inactive) | 30.2% (inactive) and -9.37% (active) | -37.5% (active) and -71.1% (active) and -66.3% (active) | -13.2% (active) and 13.1% (inactive) |  | 5.39% (active) and 11.1% (inactive) and 7.85% (active) | 
O=C(O)CCCCc1ccc([N+](=O)[O-])cc1 | 98.9% (inactive) and 113% (inactive) | 107% (inactive) and 126% (inactive) | 98.9% (inactive) and 96.5% (inactive) | 82.4% (inactive) and 73.3% (inactive) | 106% (inactive) and 99.4% (inactive) | 103% (inactive) and 98.5% (inactive) | 107% (inactive) and 102% (inactive) | 84.4% (inactive) and 127% (inactive) | 97.1% (inactive) and 91.2% (inactive) |  | 105% (inactive) and 89.5% (inactive) | 95.4% (inactive) and 87.7% (inactive) | 116% (inactive) and 89.9% (inactive) | 109% (inactive) and 106% (inactive) | 98.1% (inactive) and 95.9% (inactive) | 106% (inactive) and 121% (inactive) | 127% (inactive) and 104% (inactive) | 101% (inactive) and 107% (inactive) | 101% (inactive) and 106% (inactive) | 114% (inactive) and 102% (inactive)
CCN(CC)CCc1nc(-c2ccccc2)no1 | 98% (inactive) and 104% (inactive) | 90.6% (inactive) and 98.4% (inactive) | 68% (inactive) and 80.8% (inactive) | 65.9% (inactive) and 68.2% (inactive) | 85.1% (inactive) and 107% (inactive) | 83.2% (inactive) and 110% (inactive) | 92.3% (inactive) and 88.2% (inactive) | 108% (inactive) and 110% (inactive) | 44.2% (inactive) and 90.8% (inactive) | 101% (inactive) |  | 60.9% (inactive) and 98.7% (inactive) | 98.6% (inactive) and 114% (inactive) | 98.2% (inactive) and 99.6% (inactive) | 78.7% (inactive) and 112% (inactive) | 73.2% (inactive) and 112% (inactive) | 98% (inactive) | 89.8% (inactive) and 99.4% (inactive) | 76.7% (inactive) and 103% (inactive) | 83.9% (inactive) and 94.4% (inactive)
COC(=O)c1nc(N)nc(C(=O)OC)c1C(=O)c1ccc(OC)cc1 | 108% (inactive) and 77.3% (inactive) | 101% (inactive) and 59.3% (inactive) | 113% (inactive) and 78.5% (inactive) | 89.6% (inactive) and 66.3% (inactive) | 105% (inactive) and 92.8% (inactive) | 104% (inactive) and 52.9% (inactive) | 94.8% (inactive) and 73.6% (inactive) | 133% (inactive) and 141% (inactive) | 104% (inactive) and 39.7% (inactive) | 136% (inactive) and 12.8% (inactive) | 90.2% (inactive) and 22.8% (inactive) | 107% (inactive) and 32.6% (inactive) | 121% (inactive) and 87.5% (inactive) | 106% (inactive) and 83.3% (inactive) | 106% (inactive) and 66.6% (inactive) | 117% (inactive) and 70.1% (inactive) | 105% (inactive) and 81.2% (inactive) | 105% (inactive) and 37.4% (inactive) | 105% (inactive) and 37.6% (inactive) | 
CCOc1ccc2c(S(=O)(=O)O)cccc2c1[N+](=O)[O-] | 117% (inactive) and 109% (inactive) | 99.2% (inactive) and 88.5% (inactive) | 106% (inactive) and 103% (inactive) | 71.5% (inactive) and 79.1% (inactive) | 104% (inactive) and 126% (inactive) | 103% (inactive) and 105% (inactive) | 87% (inactive) and 96.1% (inactive) | 95% (inactive) and 116% (inactive) | 90.6% (inactive) and 107% (inactive) | 86.8% (inactive) and 96.4% (inactive) | 100% (inactive) and 94.2% (inactive) | 98.1% (inactive) and 95.9% (inactive) | 102% (inactive) and 112% (inactive) | 102% (inactive) and 106% (inactive) | 96.3% (inactive) and 114% (inactive) | 107% (inactive) and 112% (inactive) | 102% (inactive) and 94.5% (inactive) | 103% (inactive) and 106% (inactive) | 123% (inactive) and 109% (inactive) | 
CN(C)c1ccc(C(=C2C=CC(=[N+](C)C)C=C2)c2ccccc2Cl)cc1 | -57.7% (active) and -52.4% (active) | 15.9% (inactive) and -34.1% (active) | -42% (active) and -50.3% (active) | -28.9% (active) and -12.3% (active) | -30.6% (active) and -72.4% (active) | 1.56% (active) and -64% (active) | -16.7% (active) | -64% (active) and -87.1% (active) | -35.3% (active) and 5.73% (active) | -26.3% (active) and 5.09% (active) | -38.3% (active) | -22.6% (active) |  | -38.7% (active) and -32.4% (active) |  | -88.9% (active) and -91.4% (active) | -37.3% (active) and -21.2% (active) | 23.2% (inactive) and 9.87% (active) | 4.46% (active) and -27% (active) | -77.5% (active) and -77.8% (active)
CN(Cc1ccccc1)Cc1ccccc1 | 104% (inactive) | 102% (inactive) | 101% (inactive) | 93% (inactive) | 88.2% (inactive) | 108% (inactive) | 93.9% (inactive) | 114% (inactive) | 115% (inactive) |  | 105% (inactive) | 110% (inactive) | 103% (inactive) | 113% (inactive) | 99.4% (inactive) | 106% (inactive) | 108% (inactive) |  | 113% (inactive) | 117% (inactive)
